Measured values reported in PubChem BioAssay (Tox21).
Values without a mark were called inactive. Active and inactive are the calls of the source. Calls follow the shape of the dose curve; as a rule, active = well fitted curve in the direction sought with a large enough effect in the repeat runs; inconclusive = weak or mixed curves; inactive = flat fitted curve, though single readings scatter.

Assay: qHTS assay to test for compound auto fluorescence at 535 nm (green) in HepG2 cells (AID 720675)
Conditions: green autofluorescence 485/535 nm, 1 h; series mostly up to 91.3 µM; fluorescence, % of fluorescein control: at the top concentration
% is scaled to controls: 0 for no effect and ±100 for the full control effect.

Row | Compound | fluorescence, % of fluorescein control | Potency
1 | c1cnc2cc3c(cc2n1)C1CNCC3C1 | 0.0185% [at 95.7 µM] | –
2 | NC(N)=NC(=O)Cc1c(Cl)cccc1Cl | -0.121% [at 46 µM] | –
3 | CC(=O)OCC1=C(C(=O)O)N2C(=O)[C@@H](NC(=O)Cc3cccs3)[C@H]2SC1 | 0.154% [at 46 µM] | –
4 | NCCCCCC(=O)O | 0.0481% [at 18.6 µM] | –
5 | CC1COC(=O)O1 (stereo unspecified) | – | inactive
6 | OCC(CO)N[C@H]1C[C@](O)(CO)[C@@H](O)[C@H](O)[C@H]1O | 0.0238% [at 46 µM] | –
7 | C=C(C)C1CC=C(C)C(OC(C)=O)C1 (stereo unspecified) | – | inactive
8 | C[N+]1([O-])CCOCC1 | -0.112% | –
9 | Cc1cccc(O)c1C | – | inactive
10 | Cc1cccc([N+](=O)[O-])c1C(=O)O | 0.0506% | –
11 | O=C(O)c1cc(Cl)cc(Cl)c1 | -0.113% | –
12 | c1ccc2n[nH]nc2c1 | – | inactive
13 | Nc1cc(Cl)c(-c2cc(Cl)c(N)cc2Cl)cc1Cl | – | inactive
14 | CCCNC(C)C(=O)Nc1ccccc1C (stereo unspecified) | -0.0095% [at 46 µM] | –
15 | OCCN1CCNCC1 | – | inactive
16 | C/C=C/c1ccc(OCC)c(O)c1 | 0.0963% | –
17 | C=CC(=O)OCCCCCCCC | -0.0266% | –
18 | CC(C)(C)NCC(O)c1cc(O)cc(O)c1 (stereo unspecified) | -0.0116% [at 46 µM] | –
19 | CC(=O)OCCOCCOCCOC(C)=O | – | inactive
20 | CNC1(C)C2CCC(C2)C1(C)C (stereo unspecified) | 0.0635% [at 46 µM] | –
21 | CCC(CO)(CO)COCC(CC)(CO)CO | -0.0067% | –
22 | CCN1CCCC1CNC(=O)c1cc(S(=O)(=O)CC)c(N)cc1OC (stereo unspecified) | 0.0704% [at 46 µM] | –
23 | O=C(O)CCc1ccccc1 | -0.0074% | –
24 | Nc1nc2ccccc2[nH]1 | – | inactive
25 | COC(=O)c1cccc(C(=O)OC)c1 | – | inactive
26 | CCC[C@H](N[C@@H](C)C(=O)N1[C@H](C(=O)O)C[C@@H]2CCCC[C@@H]21)C(=O)OCC | -0.0132% [at 46 µM] | –
